The structures appear in SMILES notation. Records with an inconclusive call do not appear. The source made the active and inactive calls. Rule for the calls: active = hit-call score of the fitted dose curve at least 0.9, where 1 is the maximum; inconclusive = response in the unintended direction; inactive = score below 0.9.

Sequence of Cellular tumor antigen p53 (Homo sapiens) (P04637 whole entry, looked up): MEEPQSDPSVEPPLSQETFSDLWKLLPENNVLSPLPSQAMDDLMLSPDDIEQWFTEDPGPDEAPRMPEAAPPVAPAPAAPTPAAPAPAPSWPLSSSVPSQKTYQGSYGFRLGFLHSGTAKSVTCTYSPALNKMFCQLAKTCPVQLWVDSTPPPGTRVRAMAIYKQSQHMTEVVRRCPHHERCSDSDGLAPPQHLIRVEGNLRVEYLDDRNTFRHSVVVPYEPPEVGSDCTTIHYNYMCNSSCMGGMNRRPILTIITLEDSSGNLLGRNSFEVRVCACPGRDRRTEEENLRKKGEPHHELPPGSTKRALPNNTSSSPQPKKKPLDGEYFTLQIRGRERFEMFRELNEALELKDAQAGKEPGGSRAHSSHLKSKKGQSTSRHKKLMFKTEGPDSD

The assay concerns the target Cellular tumor antigen p53 (Homo sapiens) (UniProt P04637). In words: TOX21_p53_BLA_p2_ratio: Tox21 HCT-116 p53 Agonism Beta-lactamase Assay, Ratio, Phase 2 (AID 2283592). The method, boiled down: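 An inducible beta-lactamase reporter in HCT116 cells signals p53 pathway activation. After 16 h chemical exposure at 37C, cells load CCF4-AM substrate for 2 h at room temperature; activity is the cleaved/uncleaved emission ratio relative to DMSO.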
Regarding `CN(C)CCC(O)(c1ccccc1)c1ccccc1Cl` (configuration not stated), the result was inactive. Then `C=CCCCCCC`, with “inactive”. Next, `CC(C)(C)NSc1nc2ccccc2s1`: “inactive”.

Turning to `CCCCCCCCCCCCOCCCN`, the result was inactive.

As to `CN[C@@H]1CCc2[nH]c3ccc(C(N)=O)cc3c2C1`, the result was inactive. As for `C[C@@H](c1ncncc1F)[C@](O)(Cn1cncn1)c1ccc(F)cc1F`, the result was inactive. Next, `O=C(Oc1ccccc1C(=O)O)c1ccccc1O`: “inactive”. In the case of `CCC(C=O)CC`, the result was inactive. Then `Cc1cc(N)c(S(=O)(=O)O)cc1Cl`, with “inactive”; and `CC1(C)S[C@@H]2[C@H](NC(=O)[C@@H](NC(=O)N3CCNC3=O)c3ccccc3)C(=O)N2[C@H]1C(=O)O`, with “inactive”; and `O=C(c1ccc(Cl)cc1)c1ccc(Cl)cc1`, with “inactive”. For the molecule `FC(F)(F)c1ccccc1-n1ccnc1`, the outcome was inactive. Then `CCN(CC)CC(=O)Nc1c(C)cccc1C`, with “inactive”. Then `NC(CO)C(=O)NNCc1ccc(O)c(O)c1O` (configuration not stated), with “inactive”. Regarding `CN1CCN(c2cc3c(cc2F)c(=O)c(C(=O)O)cn3-c2ccc(F)cc2)CC1`, the result was inactive. Next, `CC(C)c1ccccc1C(C)C`: “inactive”; `CC/C(=C(/CC)c1ccc(OP(=O)(O)O)cc1)c1ccc(OP(=O)(O)O)cc1`: “inactive”; `Cc1cccc(C)c1NC(=O)NC1=CCCN1C`: “inactive”. Then `CC(C)(C)c1nnc(NS(=O)(=O)c2ccccc2)s1`, with “inactive”; and `CCN1CCN(C(=O)N[C@@H](C(=O)N[C@@H]2C(=O)N3C(C(=O)O)=C(CSc4nnnn4C)CS[C@H]23)c2ccc(O)cc2)C(=O)C1=O`, with “inactive”.

For `COc1cc(C(=O)N2CCCCCCC2)cc(OC)c1OC`, the result was inactive.

As to `Nc1cccc2c(=O)[nH][nH]c(=O)c12`, the result was inactive.

(Values after PubChem BioAssay (EPA / NIEHS).)
